# Sm TGR inh – blocks Schistosoma mansoni thioredoxin glutathione reductase | 360,000 tested, 3% active | purified TGR, DTNB reduction, TNB absorbance 405 nm | Q962Y6 | Potency, µM (titrated, usually from 114 µM), for inactives: top-dose activity change, negative = inhibition, hits mostly inhibitors; note: potency is the fitted concentration of half-maximal effect; nearly all actives have a fitted effect of over 60% in size
#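 First, TGR (20 nM dispensed) and NADPH were mixed with compound. Second, a 15 min room-temperature incubation followed. Third, further NADPH and then DTNB were added to start the reaction. Finally, TNB absorbance was monitored kinetically.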
# HCV inh – blocks hepatitis C virus; Huh7.5.1 HCVcc-Cre infection, luciferase reporter, 44 h; Potency, µM (series often up to 41.8 µM), without a hit: at the top dose activity change, negative = inhibition, most hits filed as inhibitors; 340,000 tested, 3.4% active; AID 651820; note: potency is the fitted concentration of half-maximal effect
#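 A cell-based infection assay in which seeded cells (1,000 per well) receive test compound after 4 h, are inoculated with HCVcc-Cre at approximately 0.5 moi, and are incubated 44 h before luminescence detection.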
# FMDV inh – foot and mouth disease virus antiviral activity; FMDV antiviral cell-based qHTS; Potency, µM (titrated, usually from 57.9 µM), without a hit: top-dose activity change, negative = inhibition, hits mostly inhibitors; 410,000 tested, 1.2% active; AID 1159524; calls by dose curve; tested in HEK293T cells; note: read-out not given here; potency is the fitted concentration of half-maximal effect; nearly all actives have a fitted effect of over 45% in size
# Vaccinia Venus – vaccinia inhibition (Venus reporter); Vaccinia virus Venus reporter expression, fluorescence; Potency, µM (titrated, usually from 36.5 µM), without a hit: at the highest dose activity change, negative = inhibition, actives largely listed as inhibitors; 330,000 tested, 0.46% active; AID 720580; calls by dose curve; tested in A549 cells; note: potency is the fitted concentration of half-maximal effect; nearly all actives have a fitted effect of over 30% in size
# HCMV inh – blocks human cytomegalovirus replication; activity change, negative = inhibition, % at 57.5 µM; AID 1259415; 410,000 tested, 4.5% active; HFF cells, HCMV-luciferase reporter, 72 h; stronger effect = lower value; in the data active = activity change below about -60%; inconclusive = no clear call, values can overlap the other calls; inactive = above about -39%
#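 Steps: HFFs plated, 16 h 37C; compounds added; HCMV-luciferase added to MOI 1 PFU/cell; 72 h 37C; OneGlo reagent, 5 min room temperature; luminescence read, normalized to controls.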
# Vaccinia mCherry – inhibitors of vaccinia virus infection (mCherry reporter signal). Vaccinia virus mCherry reporter infection, fluorescence. Potency, µM (highest dose often 36.5 µM), for the others: top-dose activity change, negative = inhibition, actives largely listed as inhibitors. 310,000 tested, 0.63% active. AID 720579; calls by dose curve; tested in A549 cells; note: potency is the fitted concentration of half-maximal effect; nearly all actives have a fitted effect of over 35% in size
# Active calls of the source: *; i = inactive; ? = inconclusive; . = no result given; ! = not active in a repeat; [ ] = dose if it differs, or a comment. In the library only some 9.3% were active in any assay of this set; here they are far more common. Unless noted, calls come from the whole dose curve; as a rule, active = well fitted curve in the direction sought with a large enough effect; inconclusive = small, poorly fitted or top-dose-only effect, or another doubt; inactive = no such curve, though single readings can be large; an effect the other way counts as inactive or inconclusive. % is set by controls: 0 for no effect and ±100 for the full control effect.
SMILES,Sm TGR inh,HCV inh,FMDV inh,Vaccinia Venus,HCMV inh,Vaccinia mCherry
COc1ccc(OC)c2[nH]c(C(=O)O)cc12,-2.6%,23.8%,4.0%,-8.4%,39.4,-8.0%
O=C(c1cc(-c2ccco2)on1)N1CCN(C(c2ccccc2)c2ccccc2)CC1,-19.4%,2.51µM*,?,.,-103.6*,.
COCCN1C(=O)NC(=O)/C(=C\c2ccc(Br)cc2)C1=O,?,-3.8%,-1.3%,.,-36.5,.
O=C(CCS(=O)(=O)c1cccc2nonc12)NCCc1ccccc1,?,-0.8%,9.3%,.,15.9,.
Cc1cccc(C)c1NC(=O)c1nc2ccc([N+](=O)[O-])cc2nc1-c1ccccc1,.,.,.,.,42.0,.
O=C(NCc1cccnc1)/C(=C/c1ccc(-c2ccc(Cl)cc2)o1)S(=O)(=O)c1ccccc1,20µM*,7.94µM*,3.55µM*,.,.,.
COc1cc(C(=O)Nc2ccc3oc(-c4ccccc4)nc3c2)cc(OC)c1OC,7.5%,.,?,-6.3%,-81.0*,-10.7%
COCCN(CCOC)S(=O)(=O)c1ccc(C(=O)Nc2sc3c(c2C(=O)OC)CCN(C)C3)cc1,4.8%,.,0.0%,-0.3%,-19.4,-5.7%
Cc1ccc(NC(=O)CSc2nnc(CCNC(=O)OC(C)(C)C)o2)c(C)c1,6.3%,-0.5%,-18.9%,.,0.3,.
O=C(CSc1nnc(COc2cccc3cccnc23)o1)N1CCc2ccccc21,-2.9%,2.24µM*,.,12.6%,60.4,-17.9%
C/C(=N\NC(=O)c1ccc(Cl)c(Cl)c1)c1ccccn1,-0.1%,0.562µM*,15.3%,?,-99.5*,1.26µM*
COc1ccc(-c2cnc(SCC(=O)Nc3cc(C)on3)n2Cc2ccco2)cc1,-16.0%,-23.2%,?,-9.4%,-16.2,-15.2%
NS(=O)(=O)c1cc2c(cc1Cl)NCNS2(=O)=O,7.7%,1.0%[8.37 µM],-22.0%,-12.2%,9.2,-11.2%
CCN(c1ccccc1)S(=O)(=O)c1ccc(OC)c(NC(=O)Cc2ccc(OC)c(OC)c2)c1,-0.9%,6.31µM*,?,.,-26.2,.
COc1ccc(C(=O)N(c2ccccc2)c2nccc3ccccc23)cc1OC,.,1.78µM*,-11.2%,-3.3%,-7.9,6.5%
Cc1cc2nc3ccc(=[N+](C)C)cc-3sc2cc1N,?,3.16µM*,-8.4%,.,.,.
CC(=N[C@@H]1CCCC[C@H]1N=C(C)c1ccccc1O)c1ccccc1O,-8.3%,-2.3%,-0.8%,-1.1%,15.4,-18.6%
Cc1ccc(/C=C/C(=O)c2nc3ccccc3[nH]2)cc1,-21.2%,?,-19.2%,.,69.3,.
O=S(=O)(NCCS(=O)(=O)N1CCN(c2ccccc2)CC1)c1ccc(Br)cc1,1.9%,.,-7.1%,-3.1%,-28.5,-7.9%
CCCS(=O)(=O)NC(=O)C1(C)CCN(C(=O)Cc2cccc(OC)c2)C1 (stereo not drawn),.,.,-16.2%,11.8%,22.7,-6.4%
CCC(O)c1nc2ccccc2n1Cc1cccc(Cl)c1 (stereo not drawn),0.6%,.,-18.5%,-7.9%,54.5,-13.1%
O=C(Cn1c(=O)n(Cc2ccco2)c(=O)c2c3c(sc21)CCCCC3)c1ccccc1,35.5µM*,.,5.3%,-14.9%,52.1,-3.7%
Cc1ccc(C)c(NC(=O)CSc2nnc(CCCCCNC(=O)OC(C)(C)C)o2)c1,-0.1%,8.1%,15.8µM*,.,71.1,.
N#Cc1c(-n2ncnc2-c2ccccc2C(F)(F)F)sc2c1CCCCC2,0.8%,.,0.355µM*,8.3%,-69.0*,-5.1%
CC(Cc1ccc(O)c(O)c1)C(C)Cc1ccc(O)c(O)c1 (stereo not drawn),.,10µM*,-11.8%,-21.8%,.,-11.6%
SMILES,Sm TGR inh,HCV inh,FMDV inh,Vaccinia Venus,HCMV inh,Vaccinia mCherry
O=C(CN1CCN(c2ccccn2)CC1)Nc1ccc([N+](=O)[O-])cc1C(=O)Nc1ccccc1F,-5.9%,11.2µM*,?,-15.2%,5.8,-1.6%
COc1ccc(CN(C)C(=O)c2ccc(OCC(=O)Nc3cccc(C(F)(F)F)c3)c(OC)c2)c(OC)c1,-1.9%,0.562µM*,?,?,-83.0*,-2.6%
COc1cc(/C=C2/NC(=O)N(CC(=O)Nc3cccc(C)c3)C2=O)ccc1OCC(N)=O,.,10µM*,-11.0%,-8.1%,-22.2,-0.8%
Cc1cccc(-n2nc3c([n+]2[O-])CCc2nonc2-3)c1C,-5.0%,9.9%,0.0%,-10.3%,12.1,-13.8%
Nc1ccc(N2CCCC2)c(S(=O)(=O)Nc2cccc(C(F)(F)F)c2)c1,.,?,21.7%,-5.6%,-68.8*,-0.9%
Cc1ccc(C(=O)OCC(=O)Nc2ccc(N(C)C)cc2)cc1NC(=O)c1ccco1,1.1%,3.7%,-3.1%,-15.4%,3.8,i
CCOC(=O)[C@]12CCC=C1N(Cc1ccc3c(c1)OCO3)C(=O)[C@H](CC(=O)NCc1ccc(C)o1)C2,.,.,-3.5%,-8.9%,6.8,-5.8%
CCOc1cc(C#N)c(NC(=O)c2ccco2)cc1OCC,6.8%,-20.2%,-1.1%,.,-31.3,.
CCN(CC)S(=O)(=O)c1ccc2c(c1)N(CC(=O)NCCCN1CCN(c3cc(C)ccc3C)CC1)C(=O)CO2,6.2%,.,0.0%,-21.6%,-99.5*,?
C#CCOCCOCCOCCNc1nc(N2CCOCC2)nc(N2CCN(C(=O)CCCCCCCCCCNC(=O)[C@@H](CCSC)n3cc(CCO)nn3)CC2)n1,-19.1%,-27.7%,-14.5%,-28.4%,-34.5,i
CCCN[C@H]1CCc2nc(N)sc2C1,.,10.0%,-22.5%,-9.4%,61.5,-20.6%
COc1ccc(-c2noc(CCCC(=O)Nc3cccc(Cl)c3C)n2)cc1,-0.5%,.,?,-12.4%,-76.7*,-7.3%
COc1ccc(-n2cnnc2SC(C)C(=O)Nc2cccc([N+](=O)[O-])c2)cc1 (stereo not drawn),-1.4%,-11.5%,-19.5%,-3.3%,-37.8,-16.6%
Nc1ccc2c(c1)oc1ccccc12,3.5%,2.4%,41.5%,-13.3%,113.5,-4.8%
COc1ccc(C2C(C(=O)c3sc(C)nc3C)=C(O)C(=O)N2CCN(C)C)cc1OC (stereo not drawn),-30.8%,?,-8.1%,0.5%,2.4,.
Cc1ccc(NC(=O)c2ccc(F)cc2)cc1S(=O)(=O)N1CCCCCC1,5.8%,?,?,-24.1%,-77.6*,i
CCCCc1c(Cc2cccc(F)c2)ncn1CCc1ccccc1OC,.,.,31.6µM*,-15.6%,-65.9*,-14.4%
CCOC(=O)c1c(C)oc2c1c(C=NCc1ccccn1)c(O)c1ccccc12,?,4.47µM*,-22.2%,-10.2%,-32.3,-4.0%
O=C(Cn1ncc2c(=O)oc3ccccc3c21)N1CCCN(Cc2ccccc2F)C1,-5.4%,-0.3%,-14.3%,-6.4%,-0.4,23.7%
Cc1ccc(CNC(=O)c2cnc(-c3ccccn3)nc2C(F)(F)F)cc1,3.6%,-9.9%,8.5%,-16.8%,1.3,-22.1%

# Assay outcomes from PubChem BioAssay.
